Apoferritin bind = candidate novel general anesthetic via apoferritin binding; P02791; apoferritin/1-aminoanthracene competitive binding, fluorescence; Potency, µM (titrated, usually from 77.5 µM), actives largely listed as inhibitors; 350,000 tested, 0.074% active; AID 485281; active means well fitted inhibition curve with a large enough effect; further: nearly all actives have a fitted effect of over 20% in size
Target sequence (P02791 2-175 limits assumed): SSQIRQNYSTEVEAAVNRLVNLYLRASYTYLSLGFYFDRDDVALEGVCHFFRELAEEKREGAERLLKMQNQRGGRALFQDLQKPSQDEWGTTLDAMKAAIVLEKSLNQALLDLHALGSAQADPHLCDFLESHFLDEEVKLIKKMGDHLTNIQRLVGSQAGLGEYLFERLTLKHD
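Horse-spleen apoferritin (10 uM) in 50% saturated 1-aminoanthracene in PBS was incubated 10 min at room temperature with compound. Fluorescence (ex 380, em 535 nm) was normalized to free and bound 1-AMA, with concentration-response fitted by a four-parameter Hill equation.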
D2 ag-1 = activates the human D2 dopamine receptor. P14416. HEK293 T-REx D2 cells, calcium flux agonist mode. activation, % at 2 µM. 340,000 tested, 0.53% active;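 active means activation over 3 SD above normal in the single-dose calcium agonist read, cut at about 30% in these data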
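Tetracycline-induced HEK293 T-REx cells with force-coupled D2 receptor, plated overnight at 30 C, loaded with no-wash calcium dye. After a 10 s baseline, compound was pin-added and calcium flux read kinetically for 180 s; calcium rises flagged agonists.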
D2 PAM-1 = positive allosteric modulators of human D2 dopamine receptor; P14416; DiscoveRx D2 beta-arrestin cells, luminescence, 90 min; 100% = 57 uM dopamine signal; potentiation, % (no concentration beside the values); 360,000 tested, 0.23% active; AID 624464; in the data active means potentiation above about 50%
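PathHunter beta-arrestin assay in DiscoveRx D2 cells. Compounds were added with an EC20 of dopamine (50 nM final) for 90 min at 37 deg C. Luminescence was read 1 h after detection reagent, with 57 uM dopamine as the EC100 control.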
D2 antag = antagonists of human D2 dopamine receptor; HEK293 TREx D2 cells, calcium flux, dopamine EC80; AID 485344; inhibition, % at 10 µM; 340,000 tested, 2% active; P14416; in the data active means inhibition above about 30%; inactive means below that, where a call was filed
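Tetracycline-induced HEK293 T-REx cells expressing D2 force-coupled to calcium signalling were dye-loaded, exposed to compound for 180 s, then challenged with an EC80 of dopamine; calcium flux was followed kinetically for a further 180 s.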
D2 ag-2 = human D2 receptor agonism in beta-arrestin assay | AID 624465 | P14416 | DiscoveRx PathHunter D2 beta-arrestin, luminescence, 90 min; 100% = 57 uM dopamine signal | 360,000 tested, 0.084% active | activation, % (test concentration not listed); in the data active means activation above about 40%
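DiscoveRx PathHunter D2 beta-arrestin cells (2,100/well) attached overnight, then compound-stimulated 90 min at 37 C in HBSS/10 mM HEPES/0.1% Tween-20 buffer; beta-galactosidase complementation read by luminescence after 1 h at ambient temperature. Dopamine 57 uM final (EC100) as control.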
D2 PAM-2 = positively modulates the human D2 dopamine receptor allosterically; potentiation, % at 10 µM; HEK293 T-REx D2, calcium flux, EC20 dopamine potentiation; 340,000 tested, 0.34% active; P14416; AID 485347;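 active means potentiation over 3 SD above the plate norm, cut at about 30% in these data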
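Tetracycline-induced Hek293 Trex D2 cells, force-coupled to calcium, loaded with no-wash calcium dye. Compound added with 180 s kinetic read for agonism, then EC20 dopamine and a further 180 s read for potentiation.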
Hits are given with their value. Shown are actives, neighbours in structure and some others; about 2.5% of the full set was active somewhere.

Screening O=C1[C@H]2[C@@H](c3ccc(F)cc3)N3C(=O)N(c4cccc(Br)c4)C(=O)[C@@]3(Cc3ccccc3)[C@H]2C(=O)N1C1CCCCC1 returned D2 ag-1 inactive, D2 PAM-1 inactive, D2 antag 40.9, D2 ag-2 inactive and D2 PAM-2 inactive.
O=C1CSC(=Nc2cccc([N+](=O)[O-])c2)N1 was read as Apoferritin bind inactive, D2 ag-1 inactive, D2 PAM-1 inactive, D2 antag 43, D2 ag-2 inactive and D2 PAM-2 inactive.
COc1cc(OC)cc(-c2c(-c3ccc(F)cc3)c3cc(-c4ccc5c(c4)OCCO5)ccc3n2C)c1 was read as D2 PAM-1 inactive and D2 ag-2 inactive.
Cc1ccc(C(=O)CN(C(=O)c2ccc(Cl)cc2)N2C(=O)CCC2=O)cc1 was read as Apoferritin bind inactive, D2 ag-1 inactive, D2 PAM-1 inactive, D2 antag 30.5, D2 ag-2 inactive and D2 PAM-2 inactive.
`COc1ccc(OC)c(S(=O)(=O)Nc2cccc(C(C)=O)c2)c1` gave Apoferritin bind inactive, D2 ag-1 inactive, D2 PAM-1 inactive, D2 antag inactive, D2 ag-2 inactive and D2 PAM-2 inactive.
O=C(c1cc([N+](=O)[O-])ccc1Cl)N1CCN(Cc2ccc3c(c2)OCO3)CC1 was read as Apoferritin bind inactive, D2 ag-1 inactive, D2 PAM-1 inactive, D2 antag 44.2, D2 ag-2 inactive and D2 PAM-2 inactive.
`CCS(=O)(=O)c1ccc2oc(SCC(=O)NCCC3=CCCCC3)nc2c1` gave Apoferritin bind inactive, D2 ag-1 inactive, D2 PAM-1 inactive, D2 antag 68, D2 ag-2 inactive and D2 PAM-2 inactive.
Screening COc1ccccc1C(=O)NNC(=O)c1cc2ccccc2cc1O returned D2 PAM-1 inactive and D2 ag-2 inactive.
Cc1cc(CN2CCN(c3ccccc3F)CC2)cs1 was read as Apoferritin bind inactive and D2 PAM-2 inactive.
Screening Cn1c(N2CCOCC2)c(/C=N/OC(=O)c2ccc(F)cc2)c2ccccc21 returned Apoferritin bind inactive, D2 ag-1 inactive, D2 PAM-1 141.2, D2 antag inactive, D2 ag-2 inconclusive and D2 PAM-2 inactive.
Screening CCOC(=O)CC1C(=O)NCCN1c1nc2ccc(C)cn2c(=O)c1/C=C1\SC(=S)N(CC(C)C)C1=O (configuration not stated) returned Apoferritin bind inactive, D2 ag-1 104.2, D2 PAM-1 inactive, D2 antag inactive, D2 ag-2 inactive and D2 PAM-2 inactive.
For CN(C)C(CNC(=O)c1cnc(Cl)c(Cl)c1)c1ccccc1 (configuration not stated) the results were Apoferritin bind inactive, D2 ag-1 inactive, D2 PAM-1 inactive, D2 antag inactive, D2 ag-2 inactive and D2 PAM-2 inactive.
For CCOC(=O)N1CCC(N(CCOC)C(=O)Nc2ccc(Cl)cc2)CC1 the results were Apoferritin bind inactive, D2 ag-1 inactive, D2 PAM-1 inactive, D2 antag inactive, D2 ag-2 inactive and D2 PAM-2 inactive.
Cc1sc(NC(=O)C2CCCCC2C(=O)O)c(C(N)=O)c1-c1ccccc1 (configuration not stated) was read as Apoferritin bind inactive, D2 ag-1 inactive, D2 PAM-1 inactive, D2 antag inactive, D2 ag-2 inactive and D2 PAM-2 inactive.
C[C@@]12C(=O)N(CC3CCCO3)CC(=O)N1[C@H]1c3ccccc3OC[C@@H]1[C@@H]2c1ccccc1 (some centres not stated) was read as D2 ag-1 inactive, D2 PAM-1 inactive, D2 antag inactive, D2 ag-2 inactive and D2 PAM-2 inactive.
CN(C1CCCCC1)S(=O)(=O)c1cccc(C(=O)OCC(=O)NC2CCCc3ccccc32)c1 (configuration not stated) was read as Apoferritin bind inactive, D2 ag-1 inactive, D2 PAM-1 inactive, D2 antag inactive, D2 ag-2 inactive and D2 PAM-2 inactive.
`COc1ccc2c(C#N)c3ccccn3c2c1` gave Apoferritin bind inactive, D2 ag-1 inactive, D2 PAM-1 70, D2 antag inactive, D2 ag-2 inactive and D2 PAM-2 inactive.
